PubChem BioAssay AID1159580 (chemical genetic matrix, 2015)
Several values for one entry are separate records, joined by “and”; a condition that tells them apart may be missing. Identical values can stand only once. In all, about 5,500 compounds went through this assay and about 2,000 (36%) were called active. Another 18% or so got no clear call; they are omitted. Cut-off read from the data, not from the text of the source: active = normalized growth mostly below about 0.91 (no sharp cut-off); inconclusive = no clear call, values can overlap the other calls; inactive = mostly above about 0.92. Some of the results follow.

Assay: chemical genetic growth profiling, strain panel (AID 1159580);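 note: tested at 20 µM; growth read once vehicle control cultures reached saturation at 30 °C; 1 = growth at the plate median or of vehicle wells; lower values mean less growth of the strain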
Settings: S. cerevisiae deletion strains, growth OD

Measured: normalized growth

C[C@]12CC[C@H](O)C[C@H]1CCC1C2CC[C@]2(C)[C@@H](C3=CC(=O)OC3)[C@@H](O)C[C@]12O (stereo partly drawn)
inactive: locus YBR021W, strain FUR4, hits give low values 1.02 | locus YBR229C, strain ROT2, hits give low values 1.02 | locus YCL029C, strain bik1, hits give low values 1.01 | locus YDL035C, strain GPR1, hits give low values 1.08 | locus YDL074C, strain BRE1, hits give low values 1.1 | locus YDL101C, strain DUN1, hits give low values 1.02 | locus YDL185W, strain tfp1, hits give low values 0.974 | locus YDL192W, strain arf1, hits give low values 1.02 | locus YDR101C, strain arx1, hits give low values 1 | locus YDR150W, strain NUM1, hits give low values 1.03 | locus YDR162C, strain NBP2, hits give low values 1.03 | locus YDR318W, strain mcm21, hits give low values 0.998 | locus YDR388W, hits give low values 0.984 | locus YDR502C, strain sam2, hits give low values 1.01 | locus YEL061C, strain CIN8, hits give low values 1.02 | locus YER110C, hits give low values 0.997 | locus YER155C, strain BEM2, hits give low values 1 | locus YER167W, strain BCK2, hits give low values 1.02 | locus YGL078C, strain dbp3, hits give low values 0.982 | locus YGL086W, strain mad1, hits give low values 1 | locus YGL248W, strain PDE1, hits give low values 1.05 | locus YGR078C, strain PAC10, hits give low values 1.03 | locus YGR135W, strain pre9, hits give low values 1 | locus YGR229C, strain SMI1, hits give low values 1.13 | locus YGR252W, strain gcn5, hits give low values 0.962 | locus YHR030C, strain SLT2, hits give low values 1 | locus YHR079C, strain IRE1 (second series), hits give low values 0.983 | locus YHR079C, strain IRE1, hits give low values 0.982 | locus YHR094C, strain hxt1, hits give low values 0.982 | locus YHR129C, strain ARP1, hits give low values 1.03 | locus YHR200W, strain rpn10, hits give low values 0.995 | locus YIL066C, strain RNR3, hits give low values 1.03 | locus YIL073C, strain SPO22, hits give low values 1.07 | locus YIL125W, strain kgd1, hits give low values 1.02 | locus YIR030C, strain dcg1, hits give low values 0.994 | locus YJL095W, strain BCK1, hits give low values 1.07 and 0.981 | locus YJL134W, strain LCB3, hits give low values 1.02 | locus YJL168C, strain set2, hits give low values 0.975 | locus YJL187C, strain SWE1 (second series), hits give low values 1.04 | locus YJR043C, strain POL32, hits give low values 1.06 | locus YJR066W, strain TOR1, hits give low values 0.968 | locus YKL009W, strain mrt4, hits give low values 1.01 | locus YKL068W, hits give low values 0.994 | locus YKL085W, strain MDH1 (second series), hits give low values 0.996 | locus YKL085W, strain MDH1, hits give low values 0.996 | locus YKL190W, strain CNB1, hits give low values 1.02 | locus YKR001C, strain vps1, hits give low values 1.03 | locus YLR039C, strain RIC1, hits give low values 1.15 | locus YLR058C, strain SHM2, hits give low values 1.04 | locus YLR102C, strain apc9, hits give low values 0.989 | locus YLR113W, strain HOG1, hits give low values 0.975 | locus YLR262C, strain YPT6, hits give low values 1.16 | locus YLR268W, strain sec22, hits give low values 1 | locus YLR330W, strain CHS5, hits give low values 1.02 | locus YLR342W, strain FKS1 (second series), hits give low values 1.05 | locus YLR371W, strain rom2, hits give low values 1 | locus YLR418C, strain cdc73, hits give low values 1.01 | locus YML016C, strain PPZ1, hits give low values 1.03 | locus YML032C, strain rad52, hits give low values 1 | locus YML124C, strain tub3, hits give low values 0.987 | locus YMR078C, strain ctf18, hits give low values 0.986 | locus YMR223W, strain ubp8, hits give low values 1 | locus YMR307W, strain GAS1, hits give low values 1.19 | locus YNL067W, strain RPL9B, hits give low values 1.01 | locus YNL153C, strain GIM3, hits give low values 1.04 | locus YNL183C, strain NPR1, hits give low values 0.93 | locus YNL233W, strain BNI4, hits give low values 1.06 | locus YNL250W, strain rad50, hits give low values 1.01 | locus YNL271C, strain bni1, hits give low values 0.999 | locus YNL298W, strain CLA4, hits give low values 0.994 | locus YNL307C, strain MCK1, hits give low values 0.98 | locus YNR052C, strain pop2, hits give low values 0.987 | locus YOL006C, strain TOP1, hits give low values 1.27 | locus YOL012C, strain htz1 1.03 | locus YOL147C, strain pex11, hits give low values 0.993 | locus YOR061W, strain CKA2, hits give low values 1.03 | locus YOR069W, strain VPS5, hits give low values 1.02 | locus YOR136W, strain idh2, hits give low values 0.991 | locus YOR144C, strain elg1, hits give low values 0.989 | locus YOR184W, strain ser1, hits give low values 1.05 | locus YOR231W, strain MKK1, hits give low values 0.982 | locus YOR316C, strain cot1, hits give low values 1 | locus YPL256C, strain CLN2, hits give low values 1.03 | locus YPR119W, strain clb2, hits give low values 0.982 | locus YPR141C, strain kar3, hits give low values 0.997 | locus YPR163C, strain tif3, hits give low values 0.997 | locus YPR167C, strain met16, hits give low values 0.99 | strain wtn01, hits give low values 1.02
